Experimental findings from PubChem BioAssay are described below.

Activity calls are given as the source filed them.

For this assay, the system named is XIP peptide (Xip251-270) binding. The experiment in a line: small-molecule binders of XIP peptide, primary screen, biochemical, small-molecule microarray, fluorescence 635/667 nm, 0.1 µg/mL protein (AID 1182). The note with it: fluorescent protein binding, 635 nm, higher = more signal, called active from +8 up or from −8 down.
With `C=C(C(=O)CC[C@H](OC(=O)c1cccnc1)c1ccc(OCCO)cc1)C(C)C`, the composite z-score is 0.538 (inactive).

Turning to `COC(=O)[C@@]1(Cc2ccccc2)[C@H]2c3cc(C(=O)N4CCCC4)n(CCO)c3C[C@H]2CN1C(=O)c1ccccc1`, the composite z-score was 1.06 (inactive).

For `C=CCNC(=O)[C@H]1[C@@H]2C(=O)O[C@@H](c3ccccc3)[C@@H](c3ccccc3)N2[C@@H](c2ccc(OCCO)cc2)[C@]12C(=O)N(C(=O)OCCOC)c1ccc(C#CC3=CCCCC3)cc12`, the composite z-score was 0.377 (inactive).

For the compound `O=C1C2C=CC(C(O)c3cccc4ccccc34)N(Nc3ccccc3)C2C(=O)N1c1ccccc1` (stereo unspecified), the composite z-score is 0.179 (inactive).

Turning to `Cc1ccc(S[C@]2(C(=O)O)CC(=O)N(C3CCCCC3)[C@@H]2c2ccc(CO)cc2)cc1`, the composite z-score was 1.15 (inactive).

In the case of `CC(=O)NCCCC[C@@H]1NC(=O)[C@H]2C[C@@H](C(=O)NCCCCCN)[C@@H](c3cccc(OCCO)c3)N2C1=O`, the composite z-score is 0.149 (inactive).

Turning to `C=C(CCCC)/C(=C/C[C@@H](OC(=O)c1ccncc1)c1ccccc1OCCO)c1cc(C(=O)OC)ccc1OC`, the composite z-score is 0.711 (inactive).

As to `C=CC[C@]1(C(=O)N2CCOCC2)N=C(c2ccc(OCCCO)cc2)O[C@H]1c1ccccc1CN=[N+]=[N-]`, the composite z-score was 0.349 (inactive).

For `C=C(C)[C@@H]1CC=C(C(O)C2C=CC3C(=O)N(C4CCCCC4)C(=O)C3N2Nc2ccc(OC)cc2)CC1` (stereo partly specified), the composite z-score was 0.376 (inactive).

`CC1(C)[C@@H]2CC(C(O)C3C=CC4C(=O)N(c5ccccc5)C(=O)C4N3Nc3ccccc3F)=C[C@@H]1C2` (stereo partly specified): the composite z-score was 0.572 (inactive).

On to `[N-]=[N+]=NCc1ccccc1[C@H]1OC(c2ccc(OCCCO)cc2)=N[C@@]1(Cc1ccccc1N=[N+]=[N-])C(=O)N1CCCCC1`, for which the composite z-score was 0.538 (inactive).

As for `CC(C)N1CC=CC23O[C@@H]4C=CCOC(=O)[C@@H]4[C@H]2C(=O)N(CCCCCCO)[C@@H]3C1=O` (stereo partly specified), the composite z-score is -0.0725 (inactive).

As for `CN1C(=O)C2C=CC(C(O)C3CCCCC3)N(N(c3ccccc3)c3ccccc3)C2C1=O` (stereo unspecified), the composite z-score was -0.119 (inactive).

For the compound `CC(C)(C)OC(=O)CC[C@]1(C(=O)O)COC(c2ccc(OCCCO)cc2)=N1`, the composite z-score is 3.69 (inactive).

Consider `O=C1O[C@H](c2ccccc2)[C@H](c2ccccc2)N2[C@H]1[C@@H](C(=O)N1CCN(c3ncccn3)CC1)[C@]1(C(=O)Nc3ccc(C#CCCO)cc31)[C@H]2c1ccc(OCCO)cc1`, for which the composite z-score was 0.756 (inactive).

Turning to `CN1C(=O)C2C=CC(C(O)c3cccc4ccccc34)N(NC(=O)OC(C)(C)C)C2C1=O` (stereo unspecified), the composite z-score is 0.704 (inactive).
